Source: PubChem BioAssay (Tox21)
Inconclusive results are not listed. Entries that show only a call come without a potency. Calls of active or inactive are those of the source. Calls follow the shape of the dose curve; as a rule, active = well fitted cell-killing curve with a large enough effect in the repeat runs; inconclusive = weak or mixed curves, or effect the other way; inactive = no such curve, though single readings can be large or run the other way.
Potency is read from the fitted curve at half-maximal effect.

Experiment: qHTS assay to identify small molecule antagonists of the progesterone receptor (PR) signaling pathway - cell viability counter screen (AID 1346798); also: nearly all actives have a fitted effect of over 50% in size
Details: PR-UAS-bla HEK293T viability, CellTiter-Glo luminescence, 16 h; series mostly up to 92.4 µM
Text: National Center for Advancing Translational Sciences [NCATS]
NIH Chemical Genomics Center [NCGC]
U.S. Environmental Protection Agency [EPA]
National Institutes of Environmental Health Sciences [NIEHS]
National Toxicology Program [NTP]
U.S. Food and Drug Administration [FDA]
Progesterone receptor (PR), a nuclear hormone receptor, plays an important role in development, metabolic homeostasis and reproduction. It is activated by the steroid hormone progesterone. Endocrine disrupting chemicals (EDCs) and their interactions with steroid hormone receptors like PR causes disruption of normal endocrine function. To identify the compounds that inhibit PR signaling, a PR-UAS-bla GripTite cell line i.e. PR-UAS-bla HEK293T (Invitrogen, Carlsbad, CA, USA) containing a beta-lactamase reporter gene under the control of an UAS response element was used to screen Tox21 10K compound library. The cytotoxicity of the Tox21 compound library against the PR-bla cell line was tested in parallel by measuring the cell viability using CellTiter-Glo assay in the same wells.
Tox21 Assay Protocol Summary:
PR-UAS-bla HEK293T cells were dispensed at 3,000 cells/4 uL of assay medium containing 2% charcoal stripped FBS per well into black wall/clear-bottom 1536-well plates using a Multidrop Combi (ThermoFisher Scientific, Waltham, MA) dispenser. After the assay plates were incubated at a 37C and 5% CO2 for 4 hr, 23 nL of compounds dissolved in DMSO, positive controls or DMSO only was transferred to the assay plate by a Pintool station (Kalypsys, San Diego, CA), followed by addition of 1 uL of R5020 in assay medium using a Flying Reagent Dispenser (FRD, Aurora Discovery, San Diego, CA). The plates were incubated at 37C and 5% CO2 for 16 hr. Then 1 uL of LiveBLAzer B/G FRET substrate was added using a Flying Reagent Dispenser, the plates were incubated at room temperature for 2 hours, and fluorescence intensity was measured by an Envision plate reader (PerkinElmer, Shelton, CT). For cell viability readout that measures cytotoxicity, 4 uL/well of CellTiter-Glo reagent was added into the assay plates using a FRD. After 30 min incubation at room temperature, the luminescence intensity in the plates was measured using a ViewLux (PerkinElmer) plate reader.
For `COc1ccc2nc(N)sc2c1`, the Potency was “inactive”.
With `CC(=O)[C@@]1(O)CC[C@H]2[C@@H]3C[C@H](C)C4=CC(=O)C=C[C@]4(C)[C@@]3(F)[C@@H](O)C[C@@]21C` the Potency was “inactive”.
With `C[N+](C)(C)CCO` the Potency was “inactive”.
With `O=[Se](O)O` the Potency was “inactive”.
With `C=C[C@H]1CN2CC[C@H]1C[C@H]2[C@H](O)c1ccnc2ccc(OC)cc12` the Potency was “inactive”.
For `Nc1cc(Cl)c(N)c(Cl)c1`, the Potency was “inactive”.
With `CCCCCCCCCCC(CO)CCCCCCCC` (stereo not given) the Potency was “inactive”.
For `CC[C@]12CCCN3CCc4c(n(c5ccccc45)[C@@](O)(C(=O)OC)C1)[C@@H]32`, the Potency was “inactive”.
With `CC(C)=CCO` the Potency was “inactive”.
In the case of `CCCCCCCC/C=C\CCCCCCCC(=O)O`, the Potency is reported as “inactive”.
With `O=S1(=O)CCCO1` the Potency was “inactive”.
In the case of `CN1CCOCC1`, the Potency is reported as “inactive”.
In the case of `CC(C)(C)c1cccc(C(C)(C)C)c1O`, the Potency is reported as “inactive”.
In the case of `CC1=CC(C)(C)Nc2ccccc21`, the Potency is reported as “inactive”.
With `O=C(O)COCCN1CCN(C(c2ccccc2)c2ccc(Cl)cc2)CC1` (stereo not given) the Potency was “inactive”.
For `CCCCCC1C(=O)CCC1CC(=O)OC` (stereo not given), the Potency was “inactive”.
In the case of `COC(=O)CC(=O)OC`, the Potency is reported as “inactive”.
With `CC(C)(Oc1ccc(Cl)cc1)C(=O)O` the Potency was “inactive”.
In the case of `Nc1cc([N+](=O)[O-])ccc1C(=O)O`, the Potency is reported as “inactive”.
For `C[C@]12C=CC(=O)C=C1CC[C@H]1[C@@H]3C[C@@H](O)[C@](O)(C(=O)CO)[C@@]3(C)C[C@H](O)[C@@]12F`, the Potency was “inactive”.
With `CC(=O)[C@H]1CC[C@H]2[C@@H]3CC=C4C[C@@H](O)CC[C@]4(C)[C@H]3CC[C@]12C` the Potency was “inactive”.
In the case of `CC1(C)OC(=O)NC1=O`, the Potency is reported as “inactive”.
In the case of `Oc1c(Cl)ccc(Cl)c1Cl`, the Potency is reported as “inactive”.
For `ClC/C=C/CCl`, the Potency was “inactive”.
With `c1ccc2c(c1)[nH]c1ccccc12` the Potency was “inactive”.
For `CC/C(=C(/CC)c1ccc(O)cc1)c1ccc(O)cc1`, the Potency was 60.6 µM (active).
With `c1ccc2c(c1)ccc1ncccc12` the Potency was “inactive”.
In the case of `NCCN`, the Potency is reported as “inactive”.
With `CC(C)[C@@H]1CC[C@@H](C)CC1=O` the Potency was “inactive”.
In the case of `CCCCCCC(C)O` (stereo not given), the Potency is reported as “inactive”.
With `NCCOCCO` the Potency was “inactive”.
With `C=CN1CCCC1=O` the Potency was “inactive”.
In the case of `CCCCCC=O`, the Potency is reported as “inactive”.
With `C1COCCN1` the Potency was “inactive”.
With `C=CC(=O)OCCCC` the Potency was “inactive”.
In the case of `CCCOCCO`, the Potency is reported as “inactive”.
For `CN(C)C`, the Potency was “inactive”.
With `CCOC(=O)C(C)Oc1ccc(Oc2cnc3cc(Cl)ccc3n2)cc1` (stereo not given) the Potency was “inactive”.
For `CC(=O)OC(C)C`, the Potency was “inactive”.
With `COC(=O)C(C)Oc1ccc(Oc2ncc(C(F)(F)F)cc2Cl)cc1` (stereo not given) the Potency was “inactive”.
